From ChEMBL document CHEMBL1157539, “Thousands of chemical starting points for antimalarial lead identification” (Nature, 2010)

Key:
Type in all cases: functional
Plasmodium falciparum [1] = assay: GSK_TCMDC: Inhibition of Plasmodium falciparum 3D7 in whole red blood cells, using parasite LDH activity as an index of growth. Test compounds present at 2uM
Plasmodium falciparum [2] = assay: GSK_TCMDC: Inhibition of Plasmodium falciparum Dd2 in whole red blood cells, using parasite LDH activity as an index of growth. Test compounds present at 2uM
HepG2 = assay: GSK_TCMDC: Percent inhibition of human HepG2 cell line. Test compounds present at 10uM.

SMILES	Inhibition (Plasmodium falciparum [1]) [%]	Inhibition (Plasmodium falciparum [2]) [%]	Inhibition (HepG2) [%]
CCOc1ccc2nc(NC(=O)c3csnn3)sc2c1	100	98	6
CC1CCC(C[C@@H](C(=O)N[C@H](C(=O)Nc2nccs2)[C@@H](C)O)[C@H](CCC(F)(F)F)N(O)C=O)CC1 (some centres not stated)	95	94	0
O=C(O)C(F)(F)F.OCC1CCN(Cc2ccc(-c3cccc(-c4nc5cc(F)ccc5[nH]4)c3)cc2)CC1	100	25	14
COc1ccc(C2CC(=O)C3=C(C2)NC(C)=C(C(=O)OC(C)C)C3c2cccc(O)c2)cc1OC (configuration not stated)	100	85	0
CC(=O)Nc1ccc(CN2CCC(NC(=O)c3ccc(-c4cccc(Cl)c4)s3)CC2)cc1.O=C(O)C(F)(F)F	97	59	34
CCCCN(CCCC)Cc1cc(Nc2ccnc3cc(Cl)ccc23)ccc1O.Cl	100	87	67
Cl.N=C(N)NN=C1C=Cc2cccc3cccc1c23	100	49	9
COc1ccc2ncc(Cl)c(CCN3C[C@H](CNCc4ccc5c(n4)NC(=O)CS5)[C@H](O)C3)c2n1.Cl	94	16	2
Cc1cc(O)nc(NC(=N)NOCc2ccccc2)n1	100	1	0
CC1CCCN(Cc2cc(Cl)cc(Cl)c2O)C1 (configuration not stated)	89	77	22
CN1CCC(N2CCN(Cc3ccc(-c4cccc(-c5nc6cc(F)ccc6[nH]5)c4)cc3)CC2)CC1.O=C(O)C(F)(F)F	100	99	67
Cc1cc(N2CCCC2)nc(Nc2ccc(NC(=O)C3CCCC3)cc2)n1	100	81	27
Cl.N#Cc1ccc2c(c1)CCN(CCC1CCC(NC(=O)c3ccc(-c4ccccc4)s3)CC1)CC2 (configuration not stated)	99	36	6
CC(C)C(C(=O)n1cc2c(ccc3nc(N)nc(N)c32)n1)C(C)C	98	49	58
Cc1cc(C(=O)Nc2ccc3c(ccn3C3CCCN(Cc4ccc(C(F)(F)F)cc4F)CC3)c2)no1 (configuration not stated)	92	95	19
CC(=O)Nc1nc(C(=O)Nc2cccc(-c3ccc(-c4nc5cccc(C)c5[nH]4)s3)c2)cs1	100	67	14
CC(C)COc1ccc(Cl)cc1Cc1nc(-c2nc3cccc(CN4CCN(C)CC4)c3[nH]2)cs1	99	30	15
CCNC(=O)Nc1ccc(N(C)c2ccnc(Nc3ccc(CS(C)(=O)=O)cc3)n2)cc1.Cl	100	99	0
O=C(CCC1CCCCC1=O)c1ccccc1 (configuration not stated)	91	3	0
O=C(Nc1cccc(C(F)(F)F)c1)NC1CCN(c2ccnc3cc(Cl)ccc23)CC1.O=C(O)C(F)(F)F	100	47	13

SMILES	Inhibition (Plasmodium falciparum [1]) [%]	Inhibition (Plasmodium falciparum [2]) [%]	Inhibition (HepG2) [%]
COc1cc(Nc2nccn3c(-c4ccsc4)cnc23)cc(OC)c1OC	93	78	26
CCN(CC)Cc1cc(NC(=O)c2ccccc2O)ccc1Oc1ccc(Cl)cc1.Cl	98	88	32
N=C(N)NN=CC(=O)Nc1cc([N+](=O)[O-])cc([N+](=O)[O-])c1.O=S(=O)(O)O	100	0	0
O=C(O)C(F)(F)F.O=[N+]([O-])c1cccc(CNCC2CCN(Cc3ccc(C(F)(F)F)cc3)CC2)c1	100	23	7
O=c1cc(NCCCN(Cc2ccccc2)Cc2ccccc2)[nH]c2ccccc12	100	93	7
CCCNC(=O)c1cncc(-c2ccc(CNCCCc3ccccc3)cc2)c1.O=C(O)C(F)(F)F	100	29	0
O=C(/C=C/c1ccc(Cl)c(Cl)c1)N1CCC(CCN2CCC(c3nc4cc(O)ccc4[nH]3)CC2)CC1	100	60	42
COc1cc(CNC[C@@H](O)[C@H](Cc2ccccc2)NC(=O)c2cc(C3CCCC3)cc(N3CCCCS3(=O)=O)c2)cc(OC)c1.Cl	98	96	16
COc1ccc(CNCc2ccsc2)cc1-c1ccc(OC)c(S(=O)(=O)NCCN2CCCC2)c1.O=C(O)C(F)(F)F	97	62	18
CCc1ccc(N2C(N)=NC(N)=NC2(C)C)cc1.Cl	94	0	51
CC(=O)N(C)c1ccc(C(=O)Nc2cccc(-c3cccc(-c4nc5cc(C(F)(F)F)ccc5[nH]4)c3)c2)cc1	96	29	31
O=C(Nc1ccc2c(c1)CCN2C1CCN(Cc2ccc(O)cc2)C1)c1ccco1 (configuration not stated)	97	63	0
COc1ccc(-n2nc(C)c3c2NC(=O)CC3c2ccccc2OCc2ccccc2F)cc1 (configuration not stated)	93	70	38
Cc1cc(N[C@@H](Cc2ccccc2)C(=O)Nc2ccccc2)nc(Nc2ccccc2)n1.O=C(O)C(F)(F)F	100	69	8
Cc1cc(N[C@@H](CC(C)C)C(=O)NCc2cccs2)nc(NCCc2cccs2)n1.O=C(O)C(F)(F)F	92	13	0
CCCCCOc1c(CCC)cc(Cc2cnc(N)nc2N)cc1CCC	94	0	58
COc1ccc(-c2nonc2NC(=O)c2cccc(C)c2)cc1OC	97	8	24
Nc1nc(N)c2c(ccc3c2ccn3CCCC(F)(F)F)n1	97	34	66
C=CCOc1ccc(C2C(C(=O)OC)=C(C)NC3=C2C(=O)c2ccccc23)cc1OC (configuration not stated)	82	65	0
COc1ccc2nccc([C@@H](O)CN3CCC(NC(=O)c4ccc(Cl)c(OC)c4)CC3)c2c1	87	28	26

SMILES	Inhibition (Plasmodium falciparum [1]) [%]	Inhibition (Plasmodium falciparum [2]) [%]	Inhibition (HepG2) [%]
CCCCCCN1CCCN(Cc2cccc(NC(=O)c3cc4ccccc4s3)c2)CC1.O=C(O)C(F)(F)F	88	53	31
Cc1cccc(CN2CCC(C(=O)Nc3ccc(-c4nc5ccccc5[nH]4)cc3)CC2)n1	96	3	0
O=S(=O)(Nc1cccc(CCN2CCC(N3CCCCC3)CC2)c1)c1cccc2ccccc12	99	63	23
Cl.Nc1c2c(nc3ccc(C(=O)Nc4cc(I)c(O)c(I)c4)cc13)CCCC2	96	64	14
Nc1ncc(Cc2ccc3c(ccc4ccccc43)c2)c(N)n1	97	3	9
O=C(c1cccc(-c2cccc(-c3nc4ccccc4[nH]3)c2)c1)N1CCCCC1CN1CCC(O)C1 (configuration not stated)	100	56	66
COc1cc2nc(N3CCC(CCCC4CCNCC4)CC3)nc(NCc3ccccn3)c2cc1OC.O=C(O)C(F)(F)F	100	6	2
COc1cc(-c2cc3cc(Cl)c(Cl)cc3[nH]2)ccc1C(=O)NC1CCN(Cc2ccccc2)CC1.O=C(O)C(F)(F)F	100	100	12
O=C(/C=C/c1ccc(Cl)c(Cl)c1)N1CCC(NCc2ccc3[nH]ccc3c2)CC1	97	1	44
CN1CCN(c2cc3c(cc2Cl)CCN3C(=O)Nc2ccc(NC(=O)c3ccc(C(F)(F)F)cc3)cc2)CC1.Cl	100	99	98
CC1=C(C(=O)Nc2cc3cn[nH]c3cc2F)C(c2cccc(NS(C)(=O)=O)c2)CC(=O)N1 (configuration not stated)	96	97	0
Cc1c2ccncc2c(C)c2c1[nH]c1cc(Cc3ccccc3)c(O)cc12	100	99	99
NS(=O)(=O)c1cccc(Nc2nccc(-c3cnn4ncccc34)n2)c1	89	89	39
O=C(Nc1cc(Cl)cc(Cl)c1)N[C@H]1CCN(CCCCCNC(=O)C2CC2c2ccc(Cl)c(Cl)c2)C1 (some centres not stated)	99	0	49
O=C(N1CCN(c2ccnc3cc4c(cc23)N(Cc2ccccc2)CC4)CC1)C(F)(F)F	100	100	8
Cc1cc2c(NC(=O)NC3CCN(Cc4ccc(Cl)c(Cl)c4)CC3)cccc2cn1.Cl	100	41	11
Cc1nc(-c2nc(NCCc3ccncc3)ncc2-c2ccsc2)sc1C	92	87	10
COc1ccc(C=NNc2nc3ccccc3[nH]2)cc1O	95	13	15
NCc1ccc(CNCc2cccc(-c3ccc(-c4nc5cc(C(F)(F)F)ccc5[nH]4)cc3)c2)cc1.O=C(O)C(F)(F)F	98	90	13
